Data on 89 compounds can be found in PubChem BioAssay AID588852 (The Scripps Research Institute Molecular Screening Center, 2011).

Out of some 360,000 compounds screened, about 4,600 (1.3%) were called active.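 The calls were made as follows: active = percent inhibition above its own plate's cutoff, namely the mean of that plate's compound wells plus 3 SD; inactive = the rest.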 For the sample, actives were picked, then their nearest neighbours and some compounds at random.

This assay deals with Muscarinic acetylcholine receptor M1 (Homo sapiens) (UniProt P11229). The assay is described as follows: CHRM1 blockers of acetylcholine calcium response – CHO-K1 cells, Fluo-8 calcium fluorescence, 1536-well, primary screen (AID 588852).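 Also: peak over basal fluorescence ratio during 140 s after agonist addition; 0% = ACh EC80 plus DMSO and 100% = DMSO alone without agonist.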 As to conditions: CHO-K1 hM1, Fluo-8 calcium fluorescence, ACh EC80 antagonist; at 3 µM; hits give high values.
Chain of Muscarinic acetylcholine receptor M1 (Homo sapiens) (P11229 whole entry, looked up): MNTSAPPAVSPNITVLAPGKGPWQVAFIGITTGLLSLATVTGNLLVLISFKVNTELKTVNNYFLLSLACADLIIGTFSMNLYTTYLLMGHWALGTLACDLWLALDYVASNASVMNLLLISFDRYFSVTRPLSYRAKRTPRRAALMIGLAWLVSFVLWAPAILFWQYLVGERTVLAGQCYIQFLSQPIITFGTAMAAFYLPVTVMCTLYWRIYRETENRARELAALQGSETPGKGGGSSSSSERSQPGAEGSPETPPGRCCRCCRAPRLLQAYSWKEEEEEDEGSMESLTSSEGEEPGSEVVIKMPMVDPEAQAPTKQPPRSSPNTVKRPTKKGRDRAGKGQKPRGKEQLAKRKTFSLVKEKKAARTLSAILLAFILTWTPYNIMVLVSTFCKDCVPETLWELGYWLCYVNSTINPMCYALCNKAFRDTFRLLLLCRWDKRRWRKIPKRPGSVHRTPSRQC
The term inhibition denotes the drop in the measured response relative to a control, in per cent. Consider `CCN1CCN(CCNC(=O)c2ccc3c(c2)NC(=O)/C(=C\c2cccc(Cl)c2)S3)CC1`, for which the inhibition was 3.02% (inactive).
For `CC(=O)c1cccc(NC(=S)N2CCN(S(C)(=O)=O)CC2)c1`, the inhibition is -7.9% (inactive).
For `CC(C(=O)NC1CCCCC1)N1C(=O)c2cccc3cccc1c23` (centres undefined) the value was 8.39% (inactive); for `Cc1ccc(NC(=O)C(C)c2cccc(C(=O)c3ccccc3)c2)cc1` (centres undefined), 28.2% (active); for `Cc1sc2ncn(CC(=O)NCCCC(=O)N3CCN(c4ccccc4F)CC3)c(=O)c2c1C`, 9.4% (inactive).
As for `CCN(CCCCOC(=O)c1ccc(OC)c(OC)c1)C(C)Cc1ccc(OC)cc1` (centres undefined), the figure is 91.6% (active).
For `O=C(CNS(=O)(=O)c1ccc2ccccc2c1)Nc1ccc(F)c(F)c1F`, the inhibition is -2.2% (inactive).
For `Cc1cc(/C=C2/SC(=O)N(CC(=O)N3CCCC3)C2=O)ccc1N1CCOCC1` the value was -1.78% (inactive).
Consider `C[C@@H]1CN([C@H](C)CO)C(=O)c2cc(Br)cnc2O[C@@H]1CN(C)Cc1cncnc1`, for which the inhibition was -11.6% (inactive).
As for `CC(=O)N1C[C@@H](CO)[C@@H](N(C)C(=O)c2ccco2)C[C@H]1c1ccccc1`, the figure is 30.9% (inactive); as for `CCC(C)Sc1nc2c(cnn2-c2ccc(F)cc2)c(=O)[nH]1` (centres undefined), -10.5% (inactive); as for `CCOc1ccc(CCNC(=O)C2=C(C)C(=O)OC23CCC(C)CC3)cc1OCC` (centres undefined), -7.29% (inactive).
As for `CCOC(=O)[C@H]1[C@H]2COc3cc(OC)ccc3[C@@H]2N2C(=O)CN(Cc3ccc(Cl)cc3)C(=O)[C@@]12C`, the figure is -8.3% (inactive); as for `CN1CCN(CCCNC(=O)c2ccc(/C=C3\Oc4ccccc4N(Cc4ccc(Cl)cc4)C3=O)cc2)CC1`, 53.5% (active); as for `C[C@@H]1CN([C@H](C)CO)C(=O)CCCn2nncc2CO[C@@H]1CN(C)S(=O)(=O)c1cccc(C#N)c1`, -0.77% (inactive).
As for `N=c1c2c3c(sc2ncn1CCCN1CCOCC1)CCCCC3`, the figure is 1.24% (inactive).
`CC1(C)Cc2c(cnn2-c2cccc(F)c2)C(NC(=O)c2cc[n+]([O-])cc2)C1` (centres undefined): the inhibition is 9.23% (inactive).
Turning to `CCOC(=O)c1cc(-c2nnc(-c3cc(OC)c(OC)c(OC)c3)o2)c(C)nc1C`, the inhibition is -32.2% (inactive).
For `CCCN1C2CCCC1CC(NC(=O)c1cccc(OC)c1)C2` (centres undefined) the value was -14.2% (inactive); for `CCN1/C(=C\c2ccc3ccccc3[n+]2CC)Sc2cc(C)ccc21`, 59% (active); for `CCCC(O)(c1ccc(OC)cc1)C(CN(C)C)c1ccccc1` (centres undefined), -7.01% (inactive).
`Cc1ccccc1N1CCN(CCCOc2ccc3c(C)cc(=O)oc3c2)CC1`: the inhibition was 39.5% (active).
As to `Fc1cccc(Cc2c(-c3cccc(Cl)c3)nc3ccc(Br)cn23)c1`, the inhibition is -20.5% (inactive).
For `C[n+]1cccc(C(=O)O)c1` the value was -30.2% (inactive).
`Cc1ccc(C)c(N2CCN(C(=O)CCCCCn3c(=S)[nH]c4ccc(N5CCOCC5)cc4c3=O)CC2)c1`: the inhibition was 39.5% (active).
For `CCCn1c(C2CCCN2c2nc(-c3ccc(C)cc3)cs2)nc2cc(Cl)c(N3CCCCC3)cc21` (centres undefined), the inhibition was -10.7% (inactive).
Consider `COc1ccc(C(c2nnnn2C2CCCCC2)N2CCN(c3ccccc3F)CC2)cc1` (centres undefined), for which the inhibition was -2.28% (inactive).
For `O=C(COC(=O)c1cc(S(=O)(=O)N2CCOCC2)ccc1F)NC1CC1` the value was -2.77% (inactive).
As for `C/C(=N\NC(=S)NCc1ccccc1)C1CCCCC1`, the figure is -9.74% (inactive); as for `c1ccc(-c2ccccc2OCCN2CCCCC2)cc1`, 33.7% (active).
`COCCCNCCOCCOc1ccc(Cl)cc1Br`: the inhibition is -3.69% (inactive).
With `Cc1nnc(NC2=NCCCCC2)o1`, the inhibition is 4.98% (inactive).
As to `CCCCNC(=O)CSc1nc2ccc(NC(=O)CSc3nnc(N)s3)cc2s1`, the inhibition is -9.73% (inactive).
On to `O=C(Nc1cc(Br)ccc1F)c1nc[nH]c1C(=O)NCc1ccccc1`, for which the inhibition is -2.93% (inactive).
Regarding `CC(C)CCNC(=O)c1[nH]c(C(F)(F)F)nc1-c1ccccc1`, the inhibition was -26.6% (inactive).
As to `Cc1cc(C)c(C)c(S(=O)(=O)Nc2cccnc2)c1C`, the inhibition was -12.2% (inactive).
As for `CN(C)c1ccc(/C=C2\NC(=S)N(Cc3ccccc3)C2=O)cc1`, the inhibition was 68.3% (active).
As for `CC(C(=O)Nc1ccc(S(=O)(=O)N2CCCC2)cc1)N(C)Cc1ccc(F)cc1` (centres undefined), the inhibition was 53.5% (active).
As for `CCCC[C@@H]1CN=C(N)N1CCCC`, the inhibition is 8.39% (inactive).
With `Cc1cccc(NS(=O)(=O)c2ccc(C)c(C(=O)NCC(c3ccccc3)N(C)C)c2)c1` (centres undefined), the inhibition is -6.04% (inactive).
Regarding `C=C(C)c1cccc(C(C)(C)NC(=O)NCCN(CC)CC)c1`, the inhibition was 82.6% (active).
Take `O=C(CSc1nc(=O)n2ccccc2n1)Nc1ccc2c(c1)OCCO2`: the inhibition is 35.3% (active).
In the case of `CCN(CCCNC(=O)CSc1cc(=O)n(C)c2cc(Cl)ccc12)Cc1ccccc1`, the inhibition is 2.6% (inactive).
Regarding `COc1cccc(NC(=O)Nc2nnc(N3CCCCC3C)s2)c1` (centres undefined), the inhibition was -9.08% (inactive).
For the compound `COCCNc1nc(NCc2ccc(NC(C)=O)cc2)c2sccc2n1`, the inhibition was -8.59% (inactive).
As to `CC12CCC(=O)C=C1CCC1C2C(O)CC2(C)C1CCC2(O)C(O)CO` (centres undefined), the inhibition was -14.1% (inactive).
Take `O=C(c1ccc(N2CCOCC2)c([N+](=O)[O-])c1)N1CCN(c2ccccc2F)CC1`: the inhibition is -20.3% (inactive).
For `Cc1ccccc1CNC(=O)CCC(=O)N1Cc2ccccc2Oc2ncccc21` the value was -0.29% (inactive).
In the case of `CN(CC(=O)NCCc1ccccc1)S(=O)(=O)c1cnc[nH]1`, the inhibition is -5.57% (inactive).
Turning to `S=C(NCCCc1cnc[nH]1)NCCCN(Cc1ccc(Cl)c(Cl)c1)c1ccc(Br)cn1`, the inhibition is 0.91% (inactive).
On to `O=S(=O)(c1cccs1)N1CCN(CCOc2ccccc2)CC1`, for which the inhibition was -13.2% (inactive).
In the case of `CSc1nsc(SC)c1NC(=O)OC1CCCCC1`, the inhibition was -9.68% (inactive).
As for `O=C(Nc1ccc(F)cc1)C1CCN(C(=O)c2ccc([N+](=O)[O-])cc2)CC1`, the figure is -0.31% (inactive); as for `Nc1nc2cc(Cl)ccc2n1N`, -2.44% (inactive).
As for `CC(=O)C1=CCC(c2ccccc2)N(S(=O)(=O)c2ccc(C)cc2)C1` (centres undefined), the figure is -10.8% (inactive).
For `COc1cccc(/C=N/Nc2cc(C)nc(-c3ccccc3O)n2)c1O` the value was 37% (active).
In the case of `O=C(c1ccc(-n2cnnn2)cc1)N1CCN(C(c2ccccc2)c2ccccc2)CC1`, the inhibition is 78.5% (active).
`O=C(CSc1nc2c(cnn2-c2ccc(F)cc2)c(=O)[nH]1)N1CCCCCC1`: the inhibition was 39.7% (active).
For `CN1OC[C@@H]2CN(C(=O)C(C)(C)C)[C@H](c3ccc(-n4ccnc4)cc3)C[C@@H]21`, the inhibition is 13.8% (inactive).
On to `CC(C)(C)NC(=O)CSC(=Nc1ccccc1F)NC#N`, for which the inhibition is -1.14% (inactive).
Regarding `CCc1nc2c(OCc3ccccc3)cccn2c1N(C)C(=O)c1ccco1`, the inhibition is -4.6% (inactive).
Turning to `CCc1ccccc1OCC(=O)Nc1ccc(C)c(S(=O)(=O)N2CCCCCC2)c1`, the inhibition is 6.49% (inactive).
As for `Cc1cc(OC(=O)c2ccc(Cl)cc2)cc(=O)n1C`, the figure is -25.4% (inactive).
Consider `Cc1ccc(C(=O)NCC(=O)NCc2cc(=O)n(C)c(=O)n2C)cc1`, for which the inhibition was -9.92% (inactive).
Consider `COc1ccc(-c2csc(Nc3cccc(C)n3)n2)cc1OC`, for which the inhibition is -13.9% (inactive).
Consider `Cc1cccc(-n2ncc3c(=O)[nH]c(SCC(=O)Nc4cc(C)on4)nc32)c1`, for which the inhibition is -7.77% (inactive).
As for `COc1ccc(C(C)(O)c2nc(-c3cc(F)cc(F)c3)cs2)cc1` (centres undefined), the figure is -4.19% (inactive); as for `Cn1nccc1C(=O)NC1CCCc2c1cnn2-c1ccc(F)cc1F` (centres undefined), 31.6% (active); as for `COc1ccc(C2CC(c3cccs3)=NN2C(=O)COC(=O)c2cc3ccccc3cc2O)cc1OC` (centres undefined), -1.73% (inactive).
Regarding `O=C1C=C(c2ccccc2)CCC1`, the inhibition is 6.35% (inactive).
As for `C=CCn1c2c(c3ccccc31)CCC2`, the figure is 3.67% (inactive); as for `CCN(CC)CCN(C(=O)c1cc(Cl)sc1Cl)c1nc2cc3c(cc2s1)OCO3`, 83.7% (active).
For `O=C1NC(O)CCN1C1CC(O)C(CO)O1` (centres undefined) the value was 4.13% (inactive); for `Cc1nc2cc(NC(=O)Nc3cccc(F)c3)ccc2n1C`, -17.2% (inactive).
Regarding `CC(=O)c1cccc(OCc2cc(C(=O)NC(C)Cc3cccnc3)no2)c1` (centres undefined), the inhibition was 18.6% (inactive).
As for `CCCCN1CC(N2CCN(Cc3cccc(C)c3)CC2)CS1(=O)=O` (centres undefined), the inhibition was 8.04% (inactive).
For `Cc1ccc(O)c(NC(=S)NC(=O)COc2ccc(Br)cc2)c1`, the inhibition is 34.7% (active).
For the compound `Cc1ccc(-c2nc(C#N)c(NCCCn3ccnc3)o2)cc1`, the inhibition was -17.5% (inactive).
As for `COc1ccccc1C1SCCN1C(=O)c1ccc([N+](=O)[O-])cc1` (centres undefined), the figure is 62% (active); as for `Cc1occc(=O)c1OCc1ccc(F)cc1`, -6.78% (inactive); as for `CCOC(=O)Nc1ccc2c(c1)N(C(=O)CCCl)c1ccccc1[S@]2=O`, -17.2% (inactive).
For `O=C(CSc1nc2nccnc2c(=O)n1Cc1cccs1)Nc1ccccc1F`, the inhibition is 9.12% (inactive).
On to `CC(CCc1ccc(O)cc1)NCc1ccc(Cl)cc1Cl` (centres undefined), for which the inhibition is 30.2% (active).
Consider `Cc1nc(COc2cc3oc(=O)cc(C)c3cc2Cl)cs1`, for which the inhibition was -7.17% (inactive).
For `Cc1csc2nc(COC(=O)c3cccc(N(C)C)c3)cc(=O)n12`, the inhibition was 6.38% (inactive).
Regarding `COc1ccc(C(O)(C2CCCCC2)C(CN2CCCC2)c2ccccc2)cc1` (centres undefined), the inhibition is 10.3% (inactive).
For the compound `CSc1nc(C)nc(C2CC2)c1C#N`, the inhibition is -5.81% (inactive).
For `COc1ccccc1N1CCN(CC(=O)Nc2ccnn2C2CCCC2)CC1` the value was -12.8% (inactive).
Take `O=C(Nc1ccc(S(=O)(=O)Nc2nccs2)cc1)c1cc(-c2ccncc2)nc2ccccc12`: the inhibition is -10.5% (inactive).
